From PubChem
PI5P4Ka inh: inhibitors of human PI5P4K alpha; P48426; PI5P4Kalpha enzyme, ADP-Glo luminescence, 60 min; active compounds read low; max response, %; 330,000 compounds, 1.2% hits; active = max response of -50% or lower; inconclusive = between -30% and -50%; inactive = -30% or higher; also: value at the top dose of about 77 µM
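Single end-point luminescence (ADP-Glo) quantified ADP from PI5P4Kalpha turnover; ATP 5 microM final, 1 h at RT, 0.1% CHAPS and 0.28 mM EGTA in HEPES pH 7.4.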
BAZ2B inh: blocks human BAZ2B | Q9UIF8 | AlphaScreen BAZ2B-H3K14Ac peptide displacement | Potency, µM (series often up to 114 µM), hits mostly inhibitors | 360,000 compounds, 4.4% hits | AID 504333; also: nearly all actives have a fitted effect of over 60% in size
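Inhibition is scored as reduced AlphaScreen emission. The BAZ2B/b-H3(5-23)K14Ac complex (50 nM each) in PBS pH 7.4, 0.01% Tween-20 meets compound (up to 110 uM) for 30 min at RT before bead addition.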
G9a block: blocks human histone lysine methyltransferase G9a | AID 504332 | G9a H3K9 monomethylation, AlphaScreen, 2 h | Q96KQ7 | Potency, µM (top dose mostly 102 µM), actives largely listed as inhibitors | 350,000 compounds, 8.8% hits; also: nearly all actives have a fitted effect of over 75% in size
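AlphaScreen detection with an anti-monomethyl H3K9 antibody quantified product after a 2 h room-temperature reaction containing 500 nM biotinylated H3K9 peptide, 20 µM SAM and 20 nM enzyme, which had been preincubated 15 min with compound.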
JMJD2A Tudor: JMJD2A Tudor domain (human) inhibition; Potency, µM (highest dose often 114 µM), hits mostly inhibitors; AlphaScreen JMJD2A-Tudor / H3K4me3 peptide binding; O75164; 390,000 compounds, 4.4% hits; also: nearly all actives have a fitted effect of over 50% in size
PLK1 PBD inh: blocks phosphopeptide binding to human PLK1 polo-box domain; P53350; Plk1 PBD binding of FITC phosphopeptide, fluorescence polarization; Potency, µM, most hits filed as inhibitors; 360,000 compounds, 2.8% hits; AID 720504; also: series mostly up to about 57 µM; nearly all actives have a fitted effect of over 65% in size
HP1b binding inh: HP1-beta chromodomain-methylated histone interaction inhibition; P83916; AlphaScreen HP1-beta / biotin-H3K9me3 peptide binding; Potency, µM (doses to about 114 µM), actives largely listed as inhibitors; 390,000 compounds, 0.56% hits; AID 540317; also: nearly all actives have a fitted effect of over 70% in size
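AlphaScreen: HP1-beta (50 nM) preformed 30 min with biotin-H3(1-18)K9me3 peptide (50 nM) in PBS pH 7.4, 0.01% Tween-20. Compound added for 30 min at RT, then streptavidin donor/nickel chelate acceptor beads (10 ug/mL) for 30 min.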
Of the large screens only hits and unclear results are named; the others gave an inactive call. Compounds with a hit are over-represented: about 12% of the library has one in this group of screens. Unless noted, calls follow the shape of the dose curve; as a rule, active = well fitted curve in the direction sought with a large enough effect; inconclusive = small, poorly fitted or top-dose-only effect, or another doubt; inactive = no such curve, though single readings can be large; an effect the other way counts as inactive or inconclusive.

O=C1c2ccccc2C(=O)N1CSc1nnc(Nc2ccccc2F)s1	G9a block 10µM
O=C(Nc1ccccc1OCc1cc(=O)n2ccccc2n1)c1cccc(Br)c1	none (no result: PI5P4Ka inh, PLK1 PBD inh)
CCOC(=O)C1=C(CN2CCN(c3cc(C)ccc3C)CC2)NC(=O)NC1c1ccc(Cl)cc1 (configuration not stated)	G9a block inconclusive, JMJD2A Tudor inconclusive (no result: PI5P4Ka inh, BAZ2B inh, PLK1 PBD inh)
CC(C)(C)c1ccc2c(c1)C(=O)c1ccccc1C2=O	BAZ2B inh 31.6µM, G9a block 35.5µM, JMJD2A Tudor 44.7µM, HP1b binding inh inconclusive
O=C(NCc1ccc2c(c1)OCO2)c1cc([N+](=O)[O-])ccc1N1CCCCC1	G9a block 45µM
Cc1ccc2c(c1)c1cccc3c1n2CCN3CCC(N)=O	BAZ2B inh 40µM, G9a block inconclusive, JMJD2A Tudor 50µM, HP1b binding inh inconclusive
Cc1ccc(S(=O)(=O)N2[C@@H](c3ccc(Cl)c(Cl)c3)C(C(=O)O)=C[C@H]2CC2CCCC2)cc1	JMJD2A Tudor 89µM, PLK1 PBD inh 21µM (no result: BAZ2B inh, G9a block)
CCn1c2ccc(F)cc2c2nnc(NN)nc21	BAZ2B inh inconclusive, G9a block 50µM, JMJD2A Tudor inconclusive
CC[C@]1(C(=O)OC)[C@H]2C(=O)N(Cc3ccccc3)C(=O)[C@H]2[C@H]2CN=C(SCC3CC3)N21	JMJD2A Tudor 79µM (no result: BAZ2B inh, G9a block)
CCOc1ccc(NC(=O)COC(=O)Cc2ccc(S(=O)(=O)N3CCOCC3)s2)cc1	BAZ2B inh inconclusive, G9a block 40µM (no result: PI5P4Ka inh)
Cc1ccc(CNC(=O)c2ccc3c(c2)N(Cc2cccc(C)c2)C(=O)CS3)cc1	none (no result: PI5P4Ka inh, PLK1 PBD inh)
CCOC(=O)c1c(NC(=O)CSc2nc(-c3ccccc3)cc(C(F)(F)F)n2)sc(C)c1C	G9a block 6.3µM (no result: PI5P4Ka inh, PLK1 PBD inh)
CC(=O)Oc1ccc2c(=O)c(/C=N/c3cc(=O)[nH]c(=S)[nH]3)coc2c1	PI5P4Ka inh -90.9, G9a block 35.5µM
CCCCCNC(=O)c1ccc2c(=O)n(CCCOCC)c(=S)[nH]c2c1	none
Cc1cc2c(s1)c1cnn(Cc3cc(F)cc(F)c3F)c(=O)c1n2C	none (no result: PI5P4Ka inh, BAZ2B inh, G9a block, PLK1 PBD inh, HP1b binding inh)
Cc1cc(C)c(C)c(S(=O)(=O)N2C(=S)NC(=O)C2C(C)C)c1C (configuration not stated)	PI5P4Ka inh inconclusive, G9a block inconclusive, PLK1 PBD inh 27µM, HP1b binding inh inconclusive
Cc1ccn2c(NC3CCCC3)c(-c3ccncc3)nc2c1	none
COc1ccccc1CCNC(=O)CC1C(=O)NCCN1CCCc1ccccc1 (configuration not stated)	none
COc1ncc2nc(CCc3ccccc3)c(=O)n(C3CC3)c2n1	none (no result: PI5P4Ka inh, BAZ2B inh, JMJD2A Tudor, PLK1 PBD inh, HP1b binding inh)
O=C(Nc1cc2ccc(O)cc2oc1=O)c1ccccc1	none (no result: PI5P4Ka inh, PLK1 PBD inh)
CC(NCc1ccco1)C(=O)N1CCc2ccccc2C1 (configuration not stated)	BAZ2B inh 56µM, G9a block inconclusive, JMJD2A Tudor 11µM, HP1b binding inh inconclusive (no result: PI5P4Ka inh)
CCCN(Cc1ccccc1)C(=S)Nc1ccc(OCC)cc1	none
C=CCn1c(Cn2c(-c3cnccn3)nc3ccccc32)nc2ccccc21	none (no result: BAZ2B inh, G9a block, JMJD2A Tudor, HP1b binding inh)
O=c1onc(-c2ccccc2)n1Cc1ccc([N+](=O)[O-])cc1	none (no result: BAZ2B inh, G9a block, JMJD2A Tudor, HP1b binding inh)
CCOc1ccc2[nH]cc(S(=O)(=O)c3ccc(Cl)cc3)c(=O)c2c1	BAZ2B inh inconclusive, G9a block 71µM
CCOC(=O)C1CCCN(C2=NC(=O)/C(=C/c3ccc(N(C)C)cc3)S2)C1 (configuration not stated)	BAZ2B inh 45µM, G9a block 40µM
CCOC(=O)/C(=C\c1ccc(Cl)cc1)c1nc2sc(C)c(C)c2c(=O)[nH]1	G9a block 25.1µM, JMJD2A Tudor inconclusive, PLK1 PBD inh 7.52µM, HP1b binding inh inconclusive
CCCCCC(=O)N(O)C1CC(=O)N(c2ccccc2)C1=O (configuration not stated)	G9a block 1.4µM, JMJD2A Tudor 22µM, PLK1 PBD inh inconclusive
